# According to the supplement of paper PMC11732987, “Enantioselective OTUD7B fragment discovery through chemoproteomics screening and high-throughput optimisation” (Communications Chemistry, 2025):
# Values without a mark were called inactive.
# Compound: COc1ccc(CN(C)C(=O)CCl)cc1
# Assay: log2 ratio of Biotin-Ahx-Ub-VS probe labelling (compound/DMSO); higher = less target engagement, active = hit call of the paper (q ≤ 0.05, log2 ratio ≤ -1)
# Conditions: compound concentration: 50uM; treatment time: 3 h
# Method in brief: (§1)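 HEK293T lysate (495 µg per sample, in Tris/CHAPS/IGEPAL buffer with protease inhibitors) was treated in triplicate with compound at 50 or 200 µM or with DMSO for 3 h. It was then treated with Biotin-Ahx-Ub-VS (0.5 µM final) for 1 h. Labelled DUBs were NeutrAvidin-enriched, digested with LysC and trypsin, and run by diaPASEF LC-MS/MS. Median-normalised label-free quantities gave average log2 ratios compound/DMSO by unpaired t-test, using proteins with ≥2 unique peptides.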
# Sequence of UniProt Q96RU2 (Q96RU2 whole entry): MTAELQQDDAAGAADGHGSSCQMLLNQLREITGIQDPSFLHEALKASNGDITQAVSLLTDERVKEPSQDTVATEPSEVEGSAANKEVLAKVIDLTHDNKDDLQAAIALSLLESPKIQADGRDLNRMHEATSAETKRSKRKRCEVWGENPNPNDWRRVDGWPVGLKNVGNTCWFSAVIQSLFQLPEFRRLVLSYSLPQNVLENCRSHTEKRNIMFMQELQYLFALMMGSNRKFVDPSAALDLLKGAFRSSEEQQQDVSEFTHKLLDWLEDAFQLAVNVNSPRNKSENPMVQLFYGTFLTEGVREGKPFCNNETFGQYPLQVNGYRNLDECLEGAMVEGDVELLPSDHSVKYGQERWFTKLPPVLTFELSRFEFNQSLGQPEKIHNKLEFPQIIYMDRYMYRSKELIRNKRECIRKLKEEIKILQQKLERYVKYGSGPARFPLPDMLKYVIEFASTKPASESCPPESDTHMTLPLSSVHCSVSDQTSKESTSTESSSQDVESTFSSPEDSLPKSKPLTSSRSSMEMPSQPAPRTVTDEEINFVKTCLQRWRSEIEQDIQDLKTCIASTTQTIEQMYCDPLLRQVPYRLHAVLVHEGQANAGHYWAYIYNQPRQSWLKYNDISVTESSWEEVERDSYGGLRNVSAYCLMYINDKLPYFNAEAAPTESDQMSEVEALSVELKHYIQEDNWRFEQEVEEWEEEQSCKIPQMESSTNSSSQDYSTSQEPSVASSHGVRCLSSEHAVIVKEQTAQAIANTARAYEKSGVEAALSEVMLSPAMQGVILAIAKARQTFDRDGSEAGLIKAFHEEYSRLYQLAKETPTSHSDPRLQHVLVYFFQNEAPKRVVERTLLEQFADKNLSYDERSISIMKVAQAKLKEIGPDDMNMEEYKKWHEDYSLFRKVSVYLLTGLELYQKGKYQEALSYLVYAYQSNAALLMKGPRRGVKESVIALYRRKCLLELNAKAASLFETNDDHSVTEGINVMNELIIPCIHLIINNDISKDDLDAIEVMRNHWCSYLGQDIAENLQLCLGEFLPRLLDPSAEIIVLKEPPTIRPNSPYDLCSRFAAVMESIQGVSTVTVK
# Sequence of UniProt Q96FW1 (Q96FW1 whole entry): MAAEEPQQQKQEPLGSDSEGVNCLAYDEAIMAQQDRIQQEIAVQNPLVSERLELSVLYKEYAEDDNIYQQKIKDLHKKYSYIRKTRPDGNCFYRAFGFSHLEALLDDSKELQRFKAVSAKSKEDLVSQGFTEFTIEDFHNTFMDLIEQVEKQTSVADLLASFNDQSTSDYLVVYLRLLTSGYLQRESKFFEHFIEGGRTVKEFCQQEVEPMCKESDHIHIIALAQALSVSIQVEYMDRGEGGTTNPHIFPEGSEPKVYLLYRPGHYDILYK
# Sequence of UniProt Q9P275 (Q9P275 whole entry): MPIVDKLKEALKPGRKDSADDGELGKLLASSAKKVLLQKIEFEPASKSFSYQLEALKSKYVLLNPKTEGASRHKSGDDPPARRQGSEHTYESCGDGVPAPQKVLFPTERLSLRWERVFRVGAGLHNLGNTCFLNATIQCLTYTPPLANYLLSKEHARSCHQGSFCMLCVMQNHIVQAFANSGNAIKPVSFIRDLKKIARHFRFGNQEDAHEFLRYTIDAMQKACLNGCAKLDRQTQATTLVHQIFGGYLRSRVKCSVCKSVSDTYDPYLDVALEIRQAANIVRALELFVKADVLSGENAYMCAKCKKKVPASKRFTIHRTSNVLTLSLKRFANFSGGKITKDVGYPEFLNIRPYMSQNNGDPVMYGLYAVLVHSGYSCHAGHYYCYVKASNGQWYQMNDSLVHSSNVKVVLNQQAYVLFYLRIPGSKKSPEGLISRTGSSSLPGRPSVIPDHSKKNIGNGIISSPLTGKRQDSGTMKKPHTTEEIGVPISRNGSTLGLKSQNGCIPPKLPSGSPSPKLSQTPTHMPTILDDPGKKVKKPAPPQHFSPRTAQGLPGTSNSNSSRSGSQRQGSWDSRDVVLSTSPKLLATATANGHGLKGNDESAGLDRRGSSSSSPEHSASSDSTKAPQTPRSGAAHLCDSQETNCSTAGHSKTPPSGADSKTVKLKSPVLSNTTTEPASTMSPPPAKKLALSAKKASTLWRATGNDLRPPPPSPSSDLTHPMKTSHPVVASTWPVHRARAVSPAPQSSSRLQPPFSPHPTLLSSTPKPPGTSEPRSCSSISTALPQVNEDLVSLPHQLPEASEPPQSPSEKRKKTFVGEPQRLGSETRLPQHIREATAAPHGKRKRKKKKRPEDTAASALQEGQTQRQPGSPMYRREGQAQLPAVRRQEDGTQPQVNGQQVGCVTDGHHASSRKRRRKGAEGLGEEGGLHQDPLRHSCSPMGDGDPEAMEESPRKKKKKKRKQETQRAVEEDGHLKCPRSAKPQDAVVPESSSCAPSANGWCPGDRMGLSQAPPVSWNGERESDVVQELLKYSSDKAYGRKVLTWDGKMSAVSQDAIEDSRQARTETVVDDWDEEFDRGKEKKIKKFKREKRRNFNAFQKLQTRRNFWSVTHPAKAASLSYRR
# Sequence of UniProt P51784 (P51784 whole entry): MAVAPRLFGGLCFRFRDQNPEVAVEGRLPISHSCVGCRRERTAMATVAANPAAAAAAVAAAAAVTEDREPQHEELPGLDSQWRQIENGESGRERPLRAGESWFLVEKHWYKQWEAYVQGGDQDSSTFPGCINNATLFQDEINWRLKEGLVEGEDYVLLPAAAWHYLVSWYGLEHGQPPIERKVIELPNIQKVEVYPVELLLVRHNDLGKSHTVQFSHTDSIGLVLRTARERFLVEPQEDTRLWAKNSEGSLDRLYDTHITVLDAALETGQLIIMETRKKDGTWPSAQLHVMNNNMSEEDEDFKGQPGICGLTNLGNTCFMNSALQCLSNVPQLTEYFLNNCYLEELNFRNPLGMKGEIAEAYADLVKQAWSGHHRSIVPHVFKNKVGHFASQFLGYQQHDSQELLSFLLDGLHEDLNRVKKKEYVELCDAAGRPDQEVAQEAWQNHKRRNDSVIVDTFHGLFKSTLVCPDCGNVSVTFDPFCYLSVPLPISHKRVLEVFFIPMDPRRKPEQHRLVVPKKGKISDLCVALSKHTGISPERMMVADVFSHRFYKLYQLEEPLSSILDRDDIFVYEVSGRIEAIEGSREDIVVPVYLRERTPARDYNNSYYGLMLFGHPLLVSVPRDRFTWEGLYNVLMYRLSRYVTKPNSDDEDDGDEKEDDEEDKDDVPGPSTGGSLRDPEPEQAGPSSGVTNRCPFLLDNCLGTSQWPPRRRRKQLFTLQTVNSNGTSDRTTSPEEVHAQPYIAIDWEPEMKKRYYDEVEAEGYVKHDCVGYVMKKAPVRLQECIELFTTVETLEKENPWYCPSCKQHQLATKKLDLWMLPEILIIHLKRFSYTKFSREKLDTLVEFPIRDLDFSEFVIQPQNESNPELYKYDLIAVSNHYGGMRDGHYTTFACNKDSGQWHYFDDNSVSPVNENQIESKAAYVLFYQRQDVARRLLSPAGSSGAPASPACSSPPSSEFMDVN
# Sequence of UniProt Q5VVQ6 (Q5VVQ6 whole entry): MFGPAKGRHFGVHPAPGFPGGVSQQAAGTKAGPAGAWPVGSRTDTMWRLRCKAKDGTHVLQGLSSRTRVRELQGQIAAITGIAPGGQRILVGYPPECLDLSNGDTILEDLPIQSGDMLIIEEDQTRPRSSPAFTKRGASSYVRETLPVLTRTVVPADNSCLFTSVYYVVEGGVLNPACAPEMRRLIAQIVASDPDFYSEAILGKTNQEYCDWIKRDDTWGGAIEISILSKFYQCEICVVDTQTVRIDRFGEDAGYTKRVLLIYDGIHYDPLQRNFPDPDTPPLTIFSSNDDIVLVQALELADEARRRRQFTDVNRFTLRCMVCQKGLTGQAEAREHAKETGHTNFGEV
# Sequence of UniProt Q8N6M0 (Q8N6M0 whole entry): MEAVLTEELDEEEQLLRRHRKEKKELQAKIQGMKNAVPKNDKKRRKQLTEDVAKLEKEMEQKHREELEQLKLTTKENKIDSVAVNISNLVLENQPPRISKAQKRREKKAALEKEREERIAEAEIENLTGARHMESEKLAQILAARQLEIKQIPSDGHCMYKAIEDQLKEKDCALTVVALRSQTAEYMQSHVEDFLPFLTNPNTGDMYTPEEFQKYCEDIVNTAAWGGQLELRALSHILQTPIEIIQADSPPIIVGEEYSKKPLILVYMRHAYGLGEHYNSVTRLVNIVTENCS
# Sequence of UniProt P62068 (P62068 whole entry): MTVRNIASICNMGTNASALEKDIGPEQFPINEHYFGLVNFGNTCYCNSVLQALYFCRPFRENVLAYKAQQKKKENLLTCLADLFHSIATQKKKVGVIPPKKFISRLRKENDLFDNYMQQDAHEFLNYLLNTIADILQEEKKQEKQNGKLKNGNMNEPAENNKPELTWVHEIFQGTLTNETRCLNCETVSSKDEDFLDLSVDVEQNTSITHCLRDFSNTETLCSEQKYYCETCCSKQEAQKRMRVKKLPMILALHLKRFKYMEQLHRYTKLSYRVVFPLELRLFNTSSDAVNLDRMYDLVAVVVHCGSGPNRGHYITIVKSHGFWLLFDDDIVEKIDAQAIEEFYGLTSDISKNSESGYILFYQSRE
# Sequence of UniProt Q9Y5K5 (Q9Y5K5 whole entry): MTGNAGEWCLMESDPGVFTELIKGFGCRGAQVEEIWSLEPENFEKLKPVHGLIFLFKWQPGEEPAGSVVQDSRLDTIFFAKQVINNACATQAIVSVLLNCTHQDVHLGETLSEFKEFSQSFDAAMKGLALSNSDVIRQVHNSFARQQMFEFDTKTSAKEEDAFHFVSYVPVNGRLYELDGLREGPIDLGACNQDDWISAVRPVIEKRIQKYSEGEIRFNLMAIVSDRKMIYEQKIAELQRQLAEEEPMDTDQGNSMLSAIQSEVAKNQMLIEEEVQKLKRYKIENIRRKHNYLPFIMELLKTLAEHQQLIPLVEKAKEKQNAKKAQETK
row,Target,log2 ratio of Biotin-Ahx-Ub-VS probe labelling
1,USP54 (UniProt Q70EL1),-0.773
2,UniProt Q5T2D3,-0.229
3,USP28 (UniProt Q96RU2),-0.172
4,UniProt Q70EL2,-0.338
5,USP22 (UniProt Q9UPT9),-0.0376
6,OTUD6B (UniProt Q8N6M0),-0.181
7,EIF3F (UniProt O00303),-0.317
8,USP36 (UniProt Q9P275),-0.166
9,USP16 (UniProt Q9Y5T5),-0.00981
10,UCHL5 (UniProt Q9Y5K5),-0.288
11,OTUD7B (UniProt Q6GQQ9),-0.435
12,USP14 (UniProt P54578),-0.127
13,USP7 (UniProt Q93009),-0.358
14,USP34 (UniProt Q70CQ2),0.746
15,OTUB1 (UniProt Q96FW1),-0.0667
16,USP9X (UniProt Q93008),-0.101
17,COPS5 (UniProt Q92905),0.00458
18,USP10 (UniProt Q14694),-0.151
19,USP46 (UniProt P62068),-0.0785
20,YOD1 (UniProt Q5VVQ6),-0.465
21,BAP1 (UniProt Q92560),-0.731
22,UniProt P51784,-0.149
23,USP25 (UniProt Q9UHP3),-0.545
24,UniProt Q9UGI0,-0.127

# Same assay, conditions: compound concentration: 200uM; treatment time: 3 h
row,Target,log2 ratio of Biotin-Ahx-Ub-VS probe labelling
1,USP54 (UniProt Q70EL1),-2.33 (active)
2,UniProt Q5T2D3,0.0599
3,USP28 (UniProt Q96RU2),-0.467
4,UniProt Q70EL2,-0.647
5,USP22 (UniProt Q9UPT9),-0.15
6,OTUD6B (UniProt Q8N6M0),-0.334
7,EIF3F (UniProt O00303),-0.0894
8,USP36 (UniProt Q9P275),-0.1
9,USP16 (UniProt Q9Y5T5),-0.105
10,UCHL5 (UniProt Q9Y5K5),-0.317
11,OTUD7B (UniProt Q6GQQ9),-0.811
12,USP14 (UniProt P54578),-0.0256
13,USP7 (UniProt Q93009),-1.04 (active)
14,USP34 (UniProt Q70CQ2),-0.399
15,OTUB1 (UniProt Q96FW1),-0.232
16,USP9X (UniProt Q93008),-0.202
17,COPS5 (UniProt Q92905),-0.13
18,USP10 (UniProt Q14694),-0.0732
19,USP46 (UniProt P62068),-0.634
20,YOD1 (UniProt Q5VVQ6),-0.288
21,BAP1 (UniProt Q92560),-1.9 (active)
22,UniProt P51784,-0.291
23,USP25 (UniProt Q9UHP3),-0.345
24,UniProt Q9UGI0,-0.258

# Compound: COc1cccc(CN(CCCc2ccccc2)C(=O)CCl)c1
# Assay: as above
# Conditions: compound concentration: 50uM; treatment time: 3 h
# Method in brief: as §1
row,Target,log2 ratio of Biotin-Ahx-Ub-VS probe labelling
1,USP54 (UniProt Q70EL1),-0.358
2,UniProt Q5T2D3,-0.157
3,USP28 (UniProt Q96RU2),-0.253
4,UniProt Q70EL2,-0.512
5,USP22 (UniProt Q9UPT9),-0.102
6,OTUD6B (UniProt Q8N6M0),-0.28
7,EIF3F (UniProt O00303),-0.0548
8,USP36 (UniProt Q9P275),-0.116
9,USP16 (UniProt Q9Y5T5),-0.312
10,UCHL5 (UniProt Q9Y5K5),-0.37
11,OTUD7B (UniProt Q6GQQ9),-0.145
12,USP14 (UniProt P54578),-0.187
13,USP7 (UniProt Q93009),-0.387
14,USP34 (UniProt Q70CQ2),-0.287
15,OTUB1 (UniProt Q96FW1),-0.125
16,USP9X (UniProt Q93008),-0.221
17,COPS5 (UniProt Q92905),-0.0338
18,USP10 (UniProt Q14694),-0.12
19,USP46 (UniProt P62068),-0.32
20,YOD1 (UniProt Q5VVQ6),-0.0608
21,BAP1 (UniProt Q92560),-1.04 (active)
22,UniProt P51784,-0.0998
23,USP25 (UniProt Q9UHP3),0.265
24,UniProt Q9UGI0,-0.157

# Same assay, conditions: compound concentration: 200uM; treatment time: 3 h
row,Target,log2 ratio of Biotin-Ahx-Ub-VS probe labelling
1,USP54 (UniProt Q70EL1),-2.68 (active)
2,UniProt Q5T2D3,-0.202
3,USP28 (UniProt Q96RU2),-0.826
4,UniProt Q70EL2,-0.481
5,USP22 (UniProt Q9UPT9),-0.225
6,OTUD6B (UniProt Q8N6M0),-0.784
7,EIF3F (UniProt O00303),-0.0324
8,USP36 (UniProt Q9P275),-0.158
9,USP16 (UniProt Q9Y5T5),-0.936
10,UCHL5 (UniProt Q9Y5K5),-1.17 (active)
11,OTUD7B (UniProt Q6GQQ9),-0.385
12,USP14 (UniProt P54578),-0.626
13,USP7 (UniProt Q93009),-1.22 (active)
14,USP34 (UniProt Q70CQ2),-0.935
15,OTUB1 (UniProt Q96FW1),-0.389
16,USP9X (UniProt Q93008),-1.31 (active)
17,COPS5 (UniProt Q92905),-0.0977
18,USP10 (UniProt Q14694),0.0548
19,USP46 (UniProt P62068),-1.33 (active)
20,YOD1 (UniProt Q5VVQ6),0.000762
21,BAP1 (UniProt Q92560),-3.18 (active)
22,UniProt P51784,-0.339
23,USP25 (UniProt Q9UHP3),-0.358
24,UniProt Q9UGI0,-0.231
